Experiment [1] has as its target human Vitamin D Receptor (VDR), VDR (gene 7421) (UniProt P11473). In words: ATG_VDR_TRANS: Attagene TRANS-FACTORIAL HepG2 Assay for human Vitamin D Receptor (VDR) (AID 2283022; active = hit-call score of the fitted dose curve at least 0.9, where 1 is the maximum). An outline of the steps: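 HepG2 cells were transiently transfected with GAL4-UAS reporter units and a chimeric VDR-Gal4 construct, then dosed for 24 hours. Reporter mRNA was quantified by RT-PCR, fluorescent labeling, HpaI digestion and capillary electrophoresis; gain of signal analysed vs DMSO.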

Read-out in experiment [2]: Monokine induced gamma interferon (MIG), CXCL9 (gene 4283)
Description: BSK_3C_MIG: BioMAP Diversity Plus: 3C Assay for Monokine induced gamma interferon (MIG) Biomarker Activity (AID 2283021). Conditions: primary human endothelial cells (HUVEC); actives raise or lower the signal. The gist of the method: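 After 24 h of treatment, human umbilical vein endothelial cultures (3C system) had their MIG biomarker level determined by ELISA, with DMSO serving as negative control.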

Experiment [3] is described as follows: BSK_3C_SRB: Viability Assessment in the BioMAP Diversity Plus: 3C Assay (AID 2283023).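 Note: fitted both ways against DMSO so a hit may be signal rise or drop.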 Conditions: primary human endothelial cells (HUVEC). An outline of the steps: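 Human umbilical vein endothelial cells in the 3C system, treated 24 h. Total protein measured by 0.1% sulforhodamine B staining after 10% TCA fixation, read at 560 nm; bidirectional fit versus DMSO.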

Read-out in experiment [4]: Matrix Metallopeptidase 1 (MMP1), MMP1 (gene 4312)
In words: BSK_BE3C_MMP1: BioMAP Diversity Plus: BE3C Assay for Matrix Metallopeptidase 1 (MMP1) Biomarker Activity (AID 2283024). Conditions: primary human bronchial epithelial cells; actives raise or lower the signal. An outline of the steps:
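Dose cells, wait 24 h, run MMP1 ELISA; cells are human bronchial epithelial primaries. Both increases and decreases relative to DMSO counted.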

Read-out in experiment [5]: Pselectin, SELP (gene 6403)
Description: BSK_4H_Pselectin: BioMAP Diversity Plus: 4H Assay for Pselectin Biomarker Activity (AID 2283026). Conditions: primary human endothelial cells (HUVEC); actives raise or lower the signal. The gist of the method: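 Human vascular endothelium from umbilical vein; P-selectin measured by ELISA at 24 h post-dose, with cytotoxicity checked by sulforhodamine B total-protein staining in parallel cultures (0.1% SRB after 10% TCA fixation, read at 560 nm).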

Experiment [6] can be described thus: BSK_4H_SRB: Viability Assessment in the BioMAP Diversity Plus: 4H Assay (AID 2283027).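 Note: cells exposed to compound for 24 h before staining.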 Conditions: primary human endothelial cells (HUVEC). The gist of the method: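 Human umbilical vein endothelial cells, 24 h after chemical dosing; total protein measured by 0.1% sulforhodamine B staining after 10% TCA fixation, read at 560 nm. Bidirectional fitting against DMSO.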

Experiment [7] in a line: BSK_BE3C_SRB: Viability Assessment in the BioMAP Diversity Plus: BE3C Assay (AID 2283028). Conditions: primary human bronchial epithelial cells. An outline of the steps: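 Human bronchial epithelial primary cells in confluent culture, 24 h after chemical dosing; total protein by 0.1% SRB staining after 10% TCA fixation, read at 560 nm. Bidirectional fitting versus DMSO baseline.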

Read-out in experiment [8]: Thrombomodulin, THBD (gene 7056)
In words: BSK_3C_Thrombomodulin: BioMAP Diversity Plus: 3C Assay for Thrombomodulin Biomarker Activity (AID 2283029). Conditions: primary human endothelial cells (HUVEC); actives raise or lower the signal. The gist of the method: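 Thrombomodulin ELISA, human primary HUVEC, 24 h post-dose; data fitted in both directions relative to DMSO.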

Read-out in experiment [9]: Urokinase-type plasminogen activator receptor (uPAR), PLAUR (gene 5329)
In words: BSK_4H_uPAR: BioMAP Diversity Plus: 4H Assay for Urokinase-type plasminogen activator receptor (uPAR) Biomarker Activity (AID 2283030). Conditions: primary human endothelial cells (HUVEC); actives raise or lower the signal. An outline of the steps:
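Human umbilical vein endothelial cells in the 4H system, 24 h after chemical dosing. Cell-surface uPAR measured by ELISA, fitted in both directions versus DMSO; cytotoxicity checked by SRB total protein in parallel cultures.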

Structures are written as SMILES. Results filed as inconclusive are left out. Activity calls are given as the source filed them. Rule for the calls, unless noted: active = hit-call score of the fitted dose curve at least 0.9, where 1 is the maximum; inactive = score below 0.9.

These results are taken from PubChem BioAssay (EPA / NIEHS).

Chain of human Vitamin D Receptor (VDR), VDR (gene 7421) (P11473 whole entry, looked up, the tested form may be a part): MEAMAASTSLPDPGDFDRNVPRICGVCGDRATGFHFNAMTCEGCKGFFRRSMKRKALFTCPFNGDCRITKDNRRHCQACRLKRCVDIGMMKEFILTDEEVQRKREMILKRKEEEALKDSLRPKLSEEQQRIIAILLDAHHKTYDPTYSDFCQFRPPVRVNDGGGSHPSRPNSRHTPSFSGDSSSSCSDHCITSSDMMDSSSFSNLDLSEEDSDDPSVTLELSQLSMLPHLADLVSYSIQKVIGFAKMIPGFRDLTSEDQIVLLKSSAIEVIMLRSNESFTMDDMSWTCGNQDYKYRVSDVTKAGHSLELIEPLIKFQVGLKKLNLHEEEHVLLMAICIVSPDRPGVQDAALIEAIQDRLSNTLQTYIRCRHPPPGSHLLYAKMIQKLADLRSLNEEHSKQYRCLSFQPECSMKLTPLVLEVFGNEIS

On to `CC(=O)OCCOC(C)=O`, for which the outcome in [1] was inactive.

Turning to `O=C1c2ccccc2C(=O)N1SC1CCCCC1`, the call in [1] was inactive.

On to `O=Cc1ccc(F)cc1`, for which the outcome in experiment [1] was inactive.

As for `O=S(=O)(O)c1ccc(O)c2ncccc12`, the result in experiment [1] was inactive.

`CC(C=O)Cc1ccc(C(C)C)cc1` (centres undefined): the outcome in [1] was inactive.

Regarding `CCCCCCCCCCCCCCCC(=O)OC[C@H](O)[C@H]1OC(=O)C(O)=C1O`, the result in experiment [1] was inactive.

On to `O=Cc1ccc(Cl)c([N+](=O)[O-])c1`, for which the call in experiment [1] was inactive.

For `NC(N)=NC(=O)c1nc(Cl)c(N)nc1N`, the compound was called inactive in experiment [1].

In the case of `CC(=O)OCCC(C)CC(C)(C)C` (centres undefined), the outcome in [2], in experiment [3], in experiment [4], in experiment [5], in experiment [6] and in experiment [7] was inactive. The outcome in experiment [8] and in [9] was inactive.

`COc1cc(C=O)ccc1OC(=O)C(C)C`: the outcome in experiment [2], in [3], in [4], in [5], in experiment [6] and in experiment [7] was inactive. The outcome in [8] and in experiment [9] was inactive.

Consider `CCCCO`, for which the outcome in [1] was inactive.

As to `COc1cc(C(C)(C)C)c(O)c(C(C)(C)C)c1`, the outcome in experiment [1] was inactive.

Regarding `N#Cc1nc(Cl)c(Cl)c(Cl)c1Cl`, the result in experiment [1] was inactive.

Take `O=C(COc1ccc(Cl)cc1)N1CCN(Cc2ccc3c(c2)OCO3)CC1`: the result in [1] was inactive.

As for `NCCNCCN`, the result in experiment [2], in experiment [3], in [4], in [5], in experiment [6] and in experiment [7] was inactive. The outcome in [8] and in [9] was inactive.

With `OC1C(O)C(O)C(O)C(O)C1O` (centres undefined), the outcome in experiment [1] was inactive.

As for `COC(C)CCO` (centres undefined), in experiment [1], the outcome was inactive.

`C[C@H]1C[C@@H]2[C@H]([C@@H](O)C[C@@]3(C)[C@H]2CC[C@]3(O)C(=O)CO)[C@@]2(C)C=CC(=O)C=C12`: the outcome in experiment [2], in experiment [3], in experiment [4], in experiment [5], in [6] and in [7] was inactive. The result in [8] and in [9] was inactive.

Regarding `Cc1cc(C2(c3cc(C)c(O)cc3C)OS(=O)(=O)c3ccccc32)c(C)cc1O`, the result in experiment [2], in [3], in experiment [4], in [5], in experiment [6] and in experiment [7] was inactive. For the same compound, the outcome in experiment [8] and in experiment [9] was inactive.
